In PubChem BioAssay:
Several values for one entry are separate records, joined by “and”; a condition that tells them apart may be missing. Equal entries are not always repeated. Activity calls are given as the source filed them.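 How the source made its calls, unless noted: active means compound raises insulin release from rat beta cells at 5 mM glucose, no numeric limit stated; inactive means the rest.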

Key:
[1] = stimulators of nuclear beta-catenin in C2C12, primary screen, imaging, WNT3A-conditioned medium, mouse C2C12, NPC library (AID 1117326; in the data active means nuclear beta-catenin stimulation mostly above about 4.2%, no sharp cut-off; inactive means mostly below about 10%); conditions: stronger effect = higher value
[2] = stimulators of insulin release from INS-1E, primary screen, cell-based, 5 mM glucose, NPC library (AID 1117329); conditions: rat INS-1E insulin secretion, at 10 µM, stronger effect = higher value
[3] = growth inhibition of GSK3B-pretreated HCT116 cells – cell-based, CellTiter-Glo, 0.2 to 20 µM (AID 1117336;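 active means compounds lowering colon cancer cell viability after pretreatment blocking the GSK3B kinase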); conditions: HCT116 viability after GSK3B inhibitor, at 20 µM, stronger effect = higher value
[4] = inhibition of endothelial tube formation, primary screen, imaging, VEGF stimulated, CD31 staining, tube area, NPC library (AID 1117340;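 active means compound that reduces growth-factor-driven endothelial tube area in a mixed cell culture, no cutoff stated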); conditions: VEGF-stimulated ADSC/ECFC co-culture, at 10 µM, stronger effect = higher value
[5] = glucagon-like peptide 1 release enhancers, primary assay, NCI-H716 cell line, NPC library (AID 1117341;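 active means compound raises GLP1 secretion from the human gut endocrine cells, with no numeric limit stated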); conditions: NCI-H716 cells, at 10 µM, stronger effect = higher value
[6] = HCT116 colon cancer cell growth inhibition, primary screen, CellTiter-Glo luminescence, NPC library (AID 1117342;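 active means compounds that lower survival of HCT116 colon cancer cells in the luminescence readout, no numeric limit stated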); conditions: at 20 µM (top of the series)
[7] = CellTiter-Glo luminescent readout of SW480 viability loss, NPC library primary (AID 1117343;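 active means compounds that lower viability of the colon cancer cells in the luminescence readout, with no numeric limit stated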); conditions: CellTiter-Glo luminescence; at 20 µM (top of the series) unless noted
[8] = decreased DLD-1 cellular survival, CellTiter-Glo luminescent readout, NPC compound collection, primary HTS (AID 1117346;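 active means compounds that lower survival of DLD-1 colon cancer cells in the luminescence readout, no cutoff given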); conditions: DLD-1 viability, CellTiter-Glo luminescence; at 20 µM (top of the series)
[9] = biological target: NAD(+) hydrolase SARM1 (Homo sapiens) (UniProt Q6SZW1); assay: SARM1 TIR NADase inhibitors, cell lysate, NAD-Glo luminescence (AID 1508614;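 active means compound whose remaining NAD level is above about 45 nM, limit read from the data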); conditions: SAM-TIR HEK293T lysate NADase, at 1 µM, stronger effect = higher value
Chain of NAD(+) hydrolase SARM1 (Homo sapiens) (Q6SZW1 whole entry, looked up, the tested form may be a part): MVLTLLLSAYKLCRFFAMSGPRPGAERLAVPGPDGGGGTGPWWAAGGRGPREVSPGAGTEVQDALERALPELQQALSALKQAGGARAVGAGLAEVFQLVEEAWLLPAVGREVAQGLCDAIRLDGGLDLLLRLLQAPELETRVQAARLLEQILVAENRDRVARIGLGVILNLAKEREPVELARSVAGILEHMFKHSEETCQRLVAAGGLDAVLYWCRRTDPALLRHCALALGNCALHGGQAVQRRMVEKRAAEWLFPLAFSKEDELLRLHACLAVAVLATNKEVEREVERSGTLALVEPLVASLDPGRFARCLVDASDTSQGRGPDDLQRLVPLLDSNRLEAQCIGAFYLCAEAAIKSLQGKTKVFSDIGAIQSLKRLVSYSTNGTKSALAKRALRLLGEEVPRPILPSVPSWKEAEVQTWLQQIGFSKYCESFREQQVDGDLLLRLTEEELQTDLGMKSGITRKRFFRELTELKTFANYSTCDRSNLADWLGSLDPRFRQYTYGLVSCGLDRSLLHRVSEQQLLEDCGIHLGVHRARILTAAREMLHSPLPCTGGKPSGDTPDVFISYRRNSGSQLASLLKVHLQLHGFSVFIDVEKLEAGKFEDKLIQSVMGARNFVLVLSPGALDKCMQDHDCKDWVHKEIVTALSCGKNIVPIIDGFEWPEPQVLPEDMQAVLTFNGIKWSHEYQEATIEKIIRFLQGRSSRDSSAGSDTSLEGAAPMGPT

[10] = biological target: Mitogen-activated protein kinase 7 (Homo sapiens) (UniProt Q13164); assay: ERK5 transactivation activators in reporter cells, primary screen, cell-based, HTS (AID 1508626;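 active means luciferase signal above three times the same-plate solvent-only control wells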;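 further: luciferase driven by Gal4-ERK5 fusion binding five Gal4 sites before minimal TATA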); conditions: HeLa Gal4-ERK5 transactivation, 18 h, at 5 µM, stronger effect = higher value
Chain of Mitogen-activated protein kinase 7 (Homo sapiens) (Q13164 whole entry, looked up, the tested form may be a part): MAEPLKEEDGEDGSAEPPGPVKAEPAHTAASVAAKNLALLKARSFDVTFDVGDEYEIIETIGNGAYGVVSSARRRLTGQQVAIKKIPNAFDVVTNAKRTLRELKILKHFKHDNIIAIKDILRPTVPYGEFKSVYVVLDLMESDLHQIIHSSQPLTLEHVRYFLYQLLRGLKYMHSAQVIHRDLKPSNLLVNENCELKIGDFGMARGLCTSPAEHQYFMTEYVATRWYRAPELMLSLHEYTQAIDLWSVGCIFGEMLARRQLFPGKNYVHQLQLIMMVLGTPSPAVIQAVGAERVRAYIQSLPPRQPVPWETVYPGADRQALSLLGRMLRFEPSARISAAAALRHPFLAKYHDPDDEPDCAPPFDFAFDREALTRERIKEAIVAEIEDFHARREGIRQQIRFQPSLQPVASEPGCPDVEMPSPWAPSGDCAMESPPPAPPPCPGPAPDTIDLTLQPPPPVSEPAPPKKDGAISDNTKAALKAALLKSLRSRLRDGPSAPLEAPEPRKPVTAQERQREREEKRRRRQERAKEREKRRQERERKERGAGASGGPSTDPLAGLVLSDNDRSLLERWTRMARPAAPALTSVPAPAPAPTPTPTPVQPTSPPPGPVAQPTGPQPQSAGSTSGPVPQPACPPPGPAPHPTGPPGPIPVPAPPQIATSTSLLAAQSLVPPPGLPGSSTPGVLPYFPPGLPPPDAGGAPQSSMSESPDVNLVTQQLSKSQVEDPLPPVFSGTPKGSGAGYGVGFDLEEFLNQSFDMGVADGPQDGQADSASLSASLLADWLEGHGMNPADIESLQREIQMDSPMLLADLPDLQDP

[11] = sensitizers of A549 cells to miR-34 induction, primary screen, imaging, A549 dox-inducible miR-34, nuclei and caspase counts (AID 1347080;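 active means compounds whose cell count with miR-34 switched on is under 0.7 times the count with it off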); conditions: A549 miR-34 inducible, Hoechst nuclei count, 48 h
[12] = survival rescue of mitochondrial mutant cells in low glucose, primary screen, MELAS cybrids, Rieske KO mouse fibroblasts, CellTiter-Glo (AID 1508586;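 active means mean z-score across replicates of 1.96 or higher in either the MELAS or the Rieske mutant cell line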;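 further: z relative to plate mean and SD of compound and empty wells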)
[13] = biological target: 6-phosphogluconate dehydrogenase, decarboxylating (Homo sapiens) (UniProt P52209); assay: 6PGD enzyme inhibitors, primary screen, biochemical, human, recombinant enzyme, NADPH absorbance (AID 1159550;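 active means at least 20% inhibition of 6-phosphogluconate dehydrogenase activity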); conditions: recombinant 6PGD, NADPH absorbance 341 nm; at 10 µM; stronger effect = higher value
Chain of 6-phosphogluconate dehydrogenase, decarboxylating (Homo sapiens) (P52209 whole entry, looked up): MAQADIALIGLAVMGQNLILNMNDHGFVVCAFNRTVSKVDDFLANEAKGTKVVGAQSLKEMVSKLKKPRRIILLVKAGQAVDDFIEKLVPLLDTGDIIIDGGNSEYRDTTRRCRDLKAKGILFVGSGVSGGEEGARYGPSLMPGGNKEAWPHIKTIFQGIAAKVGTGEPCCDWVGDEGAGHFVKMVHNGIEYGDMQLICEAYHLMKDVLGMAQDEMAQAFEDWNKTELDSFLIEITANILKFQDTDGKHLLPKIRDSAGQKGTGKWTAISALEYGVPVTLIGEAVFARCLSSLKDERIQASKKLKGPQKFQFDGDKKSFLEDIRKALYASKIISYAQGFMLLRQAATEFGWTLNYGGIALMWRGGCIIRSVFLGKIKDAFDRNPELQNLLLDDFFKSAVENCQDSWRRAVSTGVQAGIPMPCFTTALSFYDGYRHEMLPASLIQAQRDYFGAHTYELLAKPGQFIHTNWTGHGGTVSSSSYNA

[14] = differential killing of epithelial or mesenchymal cells, primary screen, imaging, PC-3E GFP, TEM4-18 mCherry, co-culture (AID 1345086;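 active means compounds killing one labelled cell type while sparing the other, by normalised counts and ratio limits, not self-fluorescent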;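 further: cells exposed to compound for 72 h before imaging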;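 on red/green cell ratio (normalised): normalised mesenchymal count divided by normalised epithelial count so high means epithelial killing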); conditions: imaging cell counts, at 1 µM
[15] = viability rescue of complex I mutant cybrids, primary screen, cell-based, galactose medium, ATP luminescence (AID 1645843;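 active means z-score of at least 1.8 in each of two replicates, scored against plate mean and spread of sample wells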;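 further: positive z means more ATP and so rescue of galactose-driven cybrid death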); conditions: complex I mutant cybrid cells, 72 h, stronger effect = higher value
[16] = stronger effect = lower value, cell number ratio, induced over uninduced
[17] = measured here: relative caspase fold change +Dox/-Dox
[18] = measured here: total cells with miR-34 induction, stronger effect = lower value
[19] = measured here: total cells without miR-34 induction

C[C@]12CC[C@@H]3c4ccc(O)cc4CC[C@H]3[C@@H]1CC[C@@H]2OC(=O)CCC1CCCC1
nuclear beta-catenin stimulation ([1]; at 10 µM): 28.4% (inactive) | nuclear beta-catenin stimulation ([1]; stimulation, at 2 µM): 2.5% | insulin secretion stimulation [2]: 0.5% (inactive) | viability decrease [3]: -8.5% (inactive) | tube area decrease [4]: 110% (active) | GLP1 secretion stimulation [5]: 3.6% (inactive) | inhibition of viability [6]: 6.73% (inactive) | viability decrease (inhibition) [7]: 27% (inactive) | viability decrease (inhibition) [8]: -23.3% (inactive) | remaining NAD [9]: 10 nM (inactive) | luciferase signal [10]: 84 AU (inactive)

CCCCCCCCCCCCCCCC(=O)OCC=C(C)C=CC=C(C)C=CC1=C(C)CCCC1(C)C
nuclear beta-catenin stimulation ([1]; at 10 µM): -1.5% (inactive) | nuclear beta-catenin stimulation ([1]; stimulation, at 2 µM): -0.3% | insulin secretion stimulation [2]: 1.2% (inactive) | GLP1 secretion stimulation [5]: 2.7% (inactive)

O=C(O)c1cc(N=Nc2ccc(O)c(C(=O)O)c2)ccc1O
nuclear beta-catenin stimulation ([1]; at 10 µM): 1.3% (inactive) | nuclear beta-catenin stimulation ([1]; stimulation, at 2 µM): 8.5% | insulin secretion stimulation [2]: 0.9% (inactive) | viability decrease [3]: 15.9% (inactive) | inhibition of viability [6]: 20.6% (inactive) | viability decrease (inhibition) [7]: -10.4% (inactive) | viability decrease (inhibition) [8]: 18.3% (inactive) | fold change [11, 16]: 0.936 (inactive) and 1.24 (inactive) | fold change [11, 17]: 0.766 and 0.877 | cell count [11, 18]: 9060 and 9000 | cell count [11, 19]: 9680 and 7270 | z-score ([12]; MELAS cybrid survival, CellTiter-Glo 48 h, stronger effect = higher value): -0.277 (inactive) | z-score ([12]; Rieske KO mouse fibroblast survival, CellTiter-Glo 72 h): -0.199 | remaining NAD [9]: 10 nM (inactive)

CCCC(=O)O[C@]1(C(=O)CO)CC[C@H]2[C@@H]3CCC4=CC(=O)CC[C@]4(C)[C@H]3[C@@H](O)C[C@@]21C
nuclear beta-catenin stimulation ([1]; at 10 µM): 0.1% (inactive) | nuclear beta-catenin stimulation ([1]; stimulation, at 2 µM): 1.4% | insulin secretion stimulation [2]: 1.4% (inactive) | viability decrease [3]: -45.5% (inactive) | tube area decrease [4]: 18.3% (inactive) | GLP1 secretion stimulation [5]: 3.7% (inactive) | inhibition of viability [6]: 24.2% (inactive) | viability decrease (inhibition) [7]: 19.8% (inactive) | viability decrease (inhibition) [8]: 1% (inactive) | remaining NAD [9]: 10 nM (inactive) | luciferase signal [10]: 148 AU (inactive)

CN1CCN(c2cc3c(nn2)Oc2ccccc2N3C)CC1
nuclear beta-catenin stimulation ([1]; at 10 µM): 0.9% (inactive) | nuclear beta-catenin stimulation ([1]; stimulation, at 2 µM): 0.3% | insulin secretion stimulation [2]: -1.15% (inactive) | GLP1 secretion stimulation [5]: 5.9% (inactive)

CCC=CCC=CCC=CCCCCCCCC(=O)O
nuclear beta-catenin stimulation ([1]; at 10 µM): -0.2% (inactive) | nuclear beta-catenin stimulation ([1]; stimulation, at 2 µM): 0% | insulin secretion stimulation [2]: 2.65% (inactive) | GLP1 secretion stimulation [5]: 12.4% (inactive)

CO[C@H]1O[C@@H]2O[C@@]3(C)CC[C@H]4[C@H](C)CC[C@@H]([C@@H]1C)[C@@]24OO3
nuclear beta-catenin stimulation ([1]; at 10 µM): 1.9% (inactive) | nuclear beta-catenin stimulation ([1]; stimulation, at 2 µM): 11.7% | insulin secretion stimulation [2]: -0.85% (inactive) | viability decrease [3]: 33.2% (inactive) | GLP1 secretion stimulation [5]: 2% (inactive) | inhibition of viability [6]: -3% (inactive) | viability decrease (inhibition) [7]: 2.9% (inactive) | viability decrease (inhibition) [8]: 7.2% (inactive)

CCOc1cc(NC(C)=O)ccc1C(=O)OC
nuclear beta-catenin stimulation ([1]; at 10 µM): 2.6% (inactive) | nuclear beta-catenin stimulation ([1]; stimulation, at 2 µM): 2% | insulin secretion stimulation [2]: 4.4% (inactive) | tube area decrease [4]: 11.7% (inactive) | GLP1 secretion stimulation [5]: 0.3% (inactive)

CC(=C(CCOC(=O)C(C)C)SSC(CCOC(=O)C(C)C)=C(C)N(C=O)Cc1cnc(C)nc1N)N(C=O)Cc1cnc(C)nc1N
nuclear beta-catenin stimulation ([1]; at 10 µM): -0.6% (inactive) | nuclear beta-catenin stimulation ([1]; stimulation, at 2 µM): 4.5% | insulin secretion stimulation [2]: 31.5% (active) | viability decrease [3]: 20.6% (inactive) | inhibition of viability [6]: 30.9% (inactive) | viability decrease (inhibition) [7]: -6.3% (inactive) | viability decrease (inhibition) [8]: -3.9% (inactive)

COC(=O)CCCCC(CCSS/C(CCO)=C(\C)N(C=O)Cc1cnc(C)nc1N)SC(C)=O (stereo unspecified)
nuclear beta-catenin stimulation ([1]; at 10 µM): 1% (inactive) | nuclear beta-catenin stimulation ([1]; stimulation, at 2 µM): -1% | insulin secretion stimulation [2]: 0.75% (inactive) | GLP1 secretion stimulation [5]: 0.4% (inactive)

Cc1c(O)cc2c(c1C)O[C@](C)(CCC[C@H](C)CCC[C@H](C)CCCC(C)C)CC2
nuclear beta-catenin stimulation ([1]; at 10 µM): 0.3% (inactive) | nuclear beta-catenin stimulation ([1]; stimulation, at 2 µM): -0.6% | insulin secretion stimulation [2]: 0.7% (inactive) | GLP1 secretion stimulation [5]: 9.2% (inactive)

N[C@H]1C(O)O[C@H](CO)[C@@H](O)[C@@H]1O (stereo partly specified)
nuclear beta-catenin stimulation ([1]; at 10 µM): -1% (inactive) | nuclear beta-catenin stimulation ([1]; stimulation, at 2 µM): 1.7% | insulin secretion stimulation [2]: 1.4% (inactive) | viability decrease [3]: 7.5% (inactive) | tube area decrease [4]: -12.1% (inactive) | GLP1 secretion stimulation [5]: -0.8% (inactive) | inhibition of viability [6]: -4.93% (inactive) | viability decrease (inhibition) [7]: -42% (inactive) | viability decrease (inhibition) [8]: -2.3% (inactive) | luciferase signal [10]: 84 AU (inactive)

CC(C)=CCCC(C)=CCCC(C)=CCCC=C(C)CCC=C(C)CCC=C(C)C
nuclear beta-catenin stimulation ([1]; at 10 µM): -0.4% (inactive) | nuclear beta-catenin stimulation ([1]; stimulation, at 2 µM): 1.7% | insulin secretion stimulation [2]: 0.6% (inactive) | GLP1 secretion stimulation [5]: -1.9% (inactive)

O=C(O)C1(C(=O)O)CCC1.[NH2-].[NH2-].[Pt+2]
nuclear beta-catenin stimulation ([1]; at 10 µM): 0% (inactive) | nuclear beta-catenin stimulation ([1]; stimulation, at 2 µM): -2.2% | insulin secretion stimulation [2]: -0.3% (inactive) | viability decrease [3]: 67.5% (active) | tube area decrease [4]: 55.4% (active) | GLP1 secretion stimulation [5]: 3% (inactive) | inhibition of viability [6]: 31.7% (inactive) | viability decrease (inhibition) [7]: 2.3% (inactive) | viability decrease (inhibition) [8]: 5.7% (inactive) | remaining NAD [9]: 10 nM (inactive) | luciferase signal [10]: 40 AU (inactive)

O=[N+]([O-])c1cccc(S(=O)(=O)NCCNS(=O)(=O)c2cccc([N+](=O)[O-])c2)c1
nuclear beta-catenin stimulation ([1]; at 10 µM): 0.3% (inactive) | nuclear beta-catenin stimulation ([1]; stimulation, at 2 µM): 0.2% | insulin secretion stimulation [2]: -0.55% (inactive) | viability decrease [3]: 38.9% (inactive) | GLP1 secretion stimulation [5]: 3.1% (inactive) | inhibition of viability [6]: 7.6% (inactive) | viability decrease (inhibition) [7]: 6.5% (inactive) | viability decrease (inhibition) [8]: 14.5% (inactive)

CCCn1cnc2c1c(=O)n(CCCCC(C)=O)c(=O)n2C
nuclear beta-catenin stimulation ([1]; at 10 µM): 6.6% (inactive) | nuclear beta-catenin stimulation ([1]; stimulation, at 2 µM): -0.2% | insulin secretion stimulation [2]: -1.25% (inactive) | viability decrease [3]: 14.1% (inactive) | GLP1 secretion stimulation [5]: -4.5% (inactive) | inhibition of viability [6]: 20.6% (inactive) | viability decrease (inhibition) [7]: -2.8% (inactive) | viability decrease (inhibition) [8]: 19.6% (inactive) | inhibition [13]: -7.06% (inactive) | red/green cell ratio (normalised) ([14]; actives lie on both sides, counts scaled to control wells, 1 = unselective): 0.84 (inactive) | normalised cell number ([14]; measured here: epithelial PC-3E GFP cell survival): 1.14 | normalised cell number ([14]; measured here: mesenchymal TEM4-18 mCherry cell survival): 0.96 | fold change [11, 16]: 1.02 (inactive) | fold change [11, 17]: 0.994 | cell count [11, 18]: 10000 | cell count [11, 19]: 9790 | z-score [15]: 0.675 (inactive)
